# Source: PubChem BioAssay AID2283097 (EPA ToxCast)
# Inconclusive results are not listed. The source made the active and inactive calls. The calls were made as follows: active = hit-call score of the fitted dose curve at least 0.9, where 1 is the maximum; inconclusive = response in the unintended direction; inactive = score below 0.9.
# Target: human CYP1B1, CYP1B1 (gene 1545) (UniProt Q16678)
# Assay: NVS_ADME_hCYP1B1: NovaScreen (NVS) CYP450-related Enzyme Activity (ADME) Assay for human CYP1B1
# Protocol: NVS_ADME_hCYP1B1 is a biochemical, single-readout assay that uses extracted gene-proteins in a cell-free assay. Measurements were taken 1 hour after chemical dosing in a 96-well plate.NVS_ADME_hCYP1B1 is one of one assay component(s) measured or calculated from the NVS_ADME_hCYP1B1 assay. It is designed to make measurements of enzyme activity, a form of enzyme reporter, as detected with fluorescence intensity signals by Fluorescence technology.Data from the assay component NVS_ADME_hCYP1B1 was analyzed into 1 assay endpoint. This assay endpoint, NVS_ADME_hCYP1B1, was analyzed in the positive analysis fitting direction relative to Acetonitrile as the negative control and baseline of activity. Using a type of enzyme reporter, loss-of-signal activity can be used to understand changes in the enzymatic activity as they relate to the gene CYP1B1. Furthermore, this assay endpoint can be referred to as a primary readout, because this assay has produced multiple assay endpoints where this one serves a enzymatic activity function. To generalize the intended target to other relatable targets, this assay endpoint is annotated to the cyp intended target family, where the subfamily is xenobiotic metabolism. […]
# human CYP1B1, CYP1B1 (gene 1545), sequence (Q16678 whole entry, looked up): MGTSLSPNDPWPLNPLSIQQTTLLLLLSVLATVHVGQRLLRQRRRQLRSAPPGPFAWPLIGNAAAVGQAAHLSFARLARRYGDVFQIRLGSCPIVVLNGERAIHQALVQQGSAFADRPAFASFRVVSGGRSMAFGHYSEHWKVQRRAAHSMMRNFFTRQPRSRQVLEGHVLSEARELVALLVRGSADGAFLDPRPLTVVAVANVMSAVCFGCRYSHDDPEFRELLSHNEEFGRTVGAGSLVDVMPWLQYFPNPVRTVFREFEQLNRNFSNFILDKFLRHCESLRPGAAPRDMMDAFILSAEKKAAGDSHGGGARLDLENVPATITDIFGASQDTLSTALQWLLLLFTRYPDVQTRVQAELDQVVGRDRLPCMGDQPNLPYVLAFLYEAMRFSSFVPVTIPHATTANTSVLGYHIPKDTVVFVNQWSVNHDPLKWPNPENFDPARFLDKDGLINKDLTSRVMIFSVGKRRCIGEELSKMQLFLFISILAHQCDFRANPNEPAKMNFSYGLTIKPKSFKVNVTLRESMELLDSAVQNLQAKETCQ
row,SMILES,AC50
1,c1ccc2[nH]c(-c3cscn3)nc2c1,6.26 µM (active)
2,C#CCOC(=O)[C@@H](C)Oc1ccc(Oc2ncc(Cl)cc2F)cc1,2.14 µM (active)
